This note sets out measurements from PubChem BioAssay (NCATS).

A short description of assay [1]: Viability qHTS for spleen associated tyrosine kinase inhibitor (SYKi) naive MV4-11 cells (AID 1963823). Also: nearly all actives have a fitted effect of over 40% in size. Conditions: MV4-11 AML viability, CellTiter-Glo luminescence, 72 h; series mostly up to 45 µM. In a few lines:
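CellTiter-Glo luminescence, 10 min room-temperature incubation, gave viability. Cells: naive MV4-11 (500/well), treated 72 hr at 37 C, 5% CO2.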

Assay [2] can be described thus: Viability qHTS for spleen associated tyrosine kinase inhibitor (SYKi) drug resistant MV4-11 cells (AID 1963824). Also: nearly all actives have a fitted effect of over 35% in size. The following applies: SYKi-resistant MV4-11 viability, CellTiter-Glo, 72 h; series mostly up to 45 µM. In a few lines:
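SYK-inhibitor-resistant MV4-11 AML cells were seeded at 500 per well onto compound and cultured 72 hours (37 °C, 5% CO2). CellTiter-Glo was then added, and after 10 min at room temperature, luminescence gave viability.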

Assay [3] can be described thus: Cellular viability qHTS for adrenocortical cancer (ACC) cell line NCI-H295R (AID 1963990). Also: nearly all actives have a fitted effect of over 60% in size. Conditions: CellTiter-Glo ATP luminescence, 48 h; series mostly up to 46.1 µM. In a few lines:
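Compound titrations (up to 46 uM final) are applied to NCI-H295R cultures for 48 h at 37C. Viable cell number is estimated by CellTiter-Glo signal, normalised to DMSO and doxorubicin controls.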

Several values for one entry are separate records, joined by “and”; a condition that tells them apart may be missing. Identical values can stand only once. Results filed as inconclusive are left out. Activity calls are given as the source filed them. Calls follow the shape of the dose curve; as a rule, active = well fitted curve in the direction sought with a large enough effect; inconclusive = small, poorly fitted or top-dose-only effect, or another doubt; inactive = no such curve, though single readings can be large; an effect the other way counts as inactive or inconclusive.
Potency is read from the fitted curve at half-maximal effect.

On to `COc1cc(C(=O)N2CCCCCCC2)cc(OC)c1OC`, for which the Potency entry in assay [1], in assay [2] and in assay [3] was “inactive” each time.

On to `CC(=O)c1ccc(O)c(C(N)=O)c1`, for which the Potency entry in assay [1], in assay [2] and in assay [3] was “inactive” in each case.

For `O=C(Nc1ccc(Oc2ccc(Cl)cc2)c(Cl)c1)c1cc(I)cc(I)c1O`, the Potency entry in assay [1] and in assay [2] was “inactive” throughout. In addition, in assay [3], the Potency was 20.6 µM (active).

For `CC(C)(O)[C@H]1CC[C@@](C)([C@H]2[C@@H](O)C[C@@]3(C)[C@@H]4C[C@H](O[C@@H]5O[C@H](CO)[C@@H](O)[C@H](O)[C@H]5O)[C@H]5C(C)(C)[C@@H](O[C@@H]6OC[C@@H](O)[C@H](O)[C@H]6O)CC[C@@]56C[C@@]46CC[C@]23C)O1`, the Potency result in assay [1], in assay [2] and in assay [3] was “inactive” throughout.

Consider `CCCCCCCCCCOCC(O)CN` (configuration not stated), for which the Potency in assay [1] was 23.7 µM (active); in assay [2] it was 26.6 µM (active); in assay [3], 18.4 µM (active).

Turning to `N#C/C(=C\c1ccc(O)c(O)c1)C(=O)NCc1ccccc1`, the Potency in assay [1] is 13.2 µM (active); in assay [2], 9.2 µM (active) and 16.6 µM (active). Moreover, the Potency result in assay [3] is “inactive”.

As to `CN1CCN(C2CCC(n3cc(-c4ccc(Oc5ccccc5)cc4)c4c(N)ncnc43)CC2)CC1` (configuration not stated), the Potency is 0.0231 µM (active) in assay [1]; 58 nM (active) and 74.2 nM (active) in assay [2]; 7.08 µM (active) in assay [3].

Take `C=CCNc1c(O)cc2c(O)c1C[C@@H](C)C[C@H](OC)[C@H](O)[C@@H](C)/C=C(/C)[C@H](OC(N)=O)[C@@H](OC)/C=C\C=C(\C)C(=O)N2`: the Potency in assay [1] was 0.132 µM (active); in assay [2] it was 0.417 µM (active); in assay [3] it was 10 µM (active).

With `C[C@H](NC(=O)/C(C#N)=C/c1cccc(Br)n1)c1ccccc1`, the Potency in assay [1] was 3.72 µM (active); in assay [2] it was 2.95 µM (active); in assay [3], 28.2 µM (active).

Take `Cc1ccc(-n2c(C)cc(-c3nnc4n3CCCCC4)c2C)cc1`: the Potency in assay [1] and in assay [2] was 8.33 µM (active) throughout. In assay [3], the Potency entry is “inactive”.

In the case of `CN1CCCN(C(c2ccccc2)c2ccc(Cl)cc2)CC1` (configuration not stated), the Potency in assay [1] is 21.1 µM (active); in assay [2], 16.8 µM (active); in assay [3], 23.1 µM (active).

Regarding `N#C/C(=C(/N)Sc1ccc(N)cc1)c1ccccc1C(F)(F)F`, the values for the Potency in assay [1] and in assay [2] were 10.5 µM (active) and 7.42 µM (active), respectively. In addition, in assay [3], the Potency result is “inactive”.

As for `CCCC(CCC)C(=O)Nc1ccn([C@@H]2O[C@H](CO)[C@@H](O)C2(F)F)c(=O)n1`, the Potency in assay [1] is 0.411 µM (active); in assay [2], 0.58 µM (active). For the same compound, the Potency entry in assay [3] is “inactive”.

Turning to `Cc1ccc(Nc2ncc3c(n2)N(C)C(=O)N(c2cc(NC(=O)c4cccc(C(F)(F)F)c4)ccc2C)C3)cn1`, the Potency was 0.0148 µM (active) in assay [1] and 0.013 µM (active) in assay [2]. In assay [3], the Potency entry is “inactive”.

Take `CC(=O)O[C@@]12CO[C@@H]1C[C@H](O)[C@@]1(C)C(=O)[C@H](O)C3=C(C)[C@@H](OC(=O)[C@H](O)[C@@H](NC(=O)OC(C)(C)C)c4ccccc4)C[C@@](O)([C@@H](OC(=O)c4ccccc4)[C@H]21)C3(C)C`: the Potency was 0.0027 µM (active) in assay [1], 0.0024 µM (active) in assay [2] and 0.0411 µM (active) in assay [3].

As to `c1ccc(-c2cc(CCC3CCNCC3)c3ccccc3n2)cc1`, the values for the Potency in assay [1], in assay [2] and in assay [3] were 7.42 µM (active), 6.61 µM (active) and 15.8 µM (active), respectively.

Turning to `CCNC(=O)Nc1ccc(-c2nc3c(c(N4CCOC[C@@H]4C)n2)CCN(C2COC2)C3)cc1`, the results for the Potency in assay [1], in assay [2] and in assay [3] were 0.934 µM (active), 1.86 µM (active) and 3.55 µM (active), respectively.

As for `CC(=O)c1cc2c(o1)C(=O)c1ccccc1C2=O`, the Potency in assay [1] is 1.18 µM (active); in assay [2], 1.32 µM (active); in assay [3], 0.891 µM (active).

For the compound `CNC(=O)Cn1cc(-c2ccc3c(c2)C(F)CC32NC(=O)N(CC(=O)N(Cc3ccc(F)cc3)C(C)C(F)(F)F)C2=O)cn1` (configuration not stated), the Potency is 0.0417 µM (active) in assay [1] and 0.166 µM (active) in assay [2]. Further, in assay [3], the Potency result is “inactive”.

Take `COc1ccccc1C(=O)Nc1cc2c(cc1N1CCNC[C@H]1C)n(C)c(=O)n2C`: the Potency in assay [1] is 5.9 µM (active); in assay [2], 11.8 µM (active). Besides, the Potency result in assay [3] is “inactive”.

For the compound `Cc1ccc(-c2nc(N)nc3c2nnn3Cc2cccc(CO[C@H]3CCOC3)n2)o1`, the Potency result in assay [1] and in assay [3] was “inactive” each time. The Potency in assay [2] was 16.6 µM (active).

As for `CC(C)NC(=O)C1CCC(n2c(NC(=O)c3ccc(F)cc3)nc3ccc(CN4CCC(C(C)(C)O)CC4)cc32)CC1` (configuration not stated), the figures for the Potency in assay [1], in assay [2] and in assay [3] were 1.02 µM (active), 2.04 µM (active) and 10.1 µM (active), respectively.

Consider `CN(C)Cc1cccc(N=C(c2ccccc2)c2c(O)[nH]c3cc(C(N)=O)ccc23)c1`, for which the Potency in assay [1] is 0.468 µM (active); in assay [2], 2.91 µM (active) and 1.18 µM (active). For the same compound, the Potency entry in assay [3] was “inactive”.

In the case of `COc1ccc2cc1Oc1cc3c(cc1OC)CC[N+](C)(C)[C@H]3Cc1ccc(cc1)Oc1c(OC)c(OC)cc3c1[C@@H](C2)[N+](C)(C)CC3`, the Potency entry in assay [1], in assay [2] and in assay [3] was “inactive” throughout.
